The values that follow come from PubChem BioAssay (Tox21).

Results filed as inconclusive are left out. Calls of active or inactive are those of the source. Unless noted, the call rests on the fitted dose curve; in most records, active means well fitted curve in the direction sought with a large enough effect in the repeat runs; inconclusive means weak or mixed curves; inactive means no such curve, though single readings can be large; an effect the other way counts as inactive or inconclusive.

Assay [1] has as its target Retinoic acid receptor RXR-alpha (Homo sapiens) (UniProt P19793). The experiment in a line: qHTS assay to identify small molecule agonists of the RXR signaling pathway (AID 1159527; calls by dose curve; further: nearly all actives have a fitted effect of over 35% in size; further: potency means the concentration at half of the fitted maximal effect). In short, it runs like this:
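Using 9-cis retinoic acid as the reference agonist, chemicals were tested in HEK 293T cells […] for 16 hr; substrate loading lasted 2 hr at room temperature.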
For orientation: In qHTS, concentration-response curves come from the screen itself.

The nature of assay [2]: qHTS assay to identify small molecule agonists of the RXR signaling pathway - cell viability counter screen (AID 1159529). Further: nearly all actives have a fitted effect of over 50% in size. Further: potency means the concentration at half of the fitted maximal effect. In short, it runs like this: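 Compounds dissolved in DMSO were pinned onto HEK 293T cells carrying a beta-lactamase reporter under RXR-alpha control and incubated 16 hr. Cytotoxicity was then quantified by CellTiter-Glo luminescence.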
Assay [3] is described as follows: qHTS assay to identify small molecule antagonists of the retinoid acid receptor (RAR) signaling pathway - cell viability counter screen (AID 1159551). Further: nearly all actives have a fitted effect of over 35% in size. In short, it runs like this: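 Cells (C3RL4) are plated, incubated overnight, dosed with compound in DMSO, then given retinol at 1 uM final. After 6 h at 37 C, CellTiter-Glo is added and luminescence read following 30 min at room temperature.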

Assay [4] is described as follows: qHTS assay to identify small molecule antagonists of the retinoic acid receptor (RAR) signaling pathway (AID 1159552; further: nearly all actives have a fitted effect of over 50% in size). In short, it runs like this:
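Test chemicals and DMSO controls were pin-transferred onto C3RL4 cells a day after seeding; retinol (1 uM final) followed at once. Luminescent reporter output was quantified after 6 hr of co-incubation and 30 min with detection reagent.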

Assay [5] can be described thus: qHTS assay to identify small molecule agonists of the retinoic acid receptor (RAR) signaling pathway (AID 1159553). Further: potency means the concentration at half of the fitted maximal effect. In short, it runs like this: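 Seed C3RL4 reporter cells at 1,000 per well and incubate overnight at 37 C. Add compounds in DMSO, incubate 6 hr. Add luciferase reagent, wait 30 min at room temperature, read luminescence.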
A short description of assay [6]: qHTS assay to identify small molecule antagonists of the estrogen related receptor (ERR) signaling pathway - cell viability counter screen (AID 1224818). Further: series mostly up to about 46 µM. In short, it runs like this:
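ERR cells, 2,000/well; 6 h settle at 37 C/5% CO2; compound pin transfer (DMSO); 17.5 h at 37 C; CellTiter-Fluor, 30 min, fluorescence read.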

The nature of assay [7]: qHTS assay to identify small molecule antagonists of the estrogen related receptor signaling pathway with the pleiotropic PPARgamma coactivator (PGC) cell viability counter screen (AID 1224822;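 further: series mostly up to about 46 µM; viability read after 17.5 h compound exposure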). In short, it runs like this:
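Multiplexed viability counter screen run in PGC/ERR cells treated with compounds for 17.5 h at 37 C; live-cell protease signal measured by CellTiter-Fluor fluorescence.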

The nature of assay [8]: qHTS assay to identify small molecule antagonists of the estrogen related receptor (ERR) signaling pathway (AID 1224819;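 further: luminescence from an ERR-driven luciferase reporter measured with One-Glo reagent; series mostly up to about 46 µM; nearly all actives have a fitted effect of over 50% in size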). In short, it runs like this:
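qHTS in ERR cells, 2,000/well, 1536 format. Cpd (DMSO) added after 6 h settle, 18 h 37 C. One-Glo luminescence, 30 min RT.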

Assay [9] is described as follows: qHTS assay to identify small molecule agonists of the estrogen related receptor (ERR) signaling pathway (AID 1224820). In short, it runs like this: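 Luminescence readout (One-Glo, 30 min RT) from NTP-supplied ERR cell line exposed to compounds for 18 h at 37 C. Cells seeded 2,000 per well and pre-incubated 6 h before pin-tool compound transfer.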
Assay [10] has as its system estrogen-related receptor alpha (ERRalpha) with PGC-1alpha coactivator, human. The experiment in a line: qHTS assay to identify small molecule antagonists of the estrogen related receptor signaling pathway with the pleiotropic PPARgamma coactivator (PGC) (AID 1224821; calls by dose curve;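 further: series mostly up to about 46 µM; lower luminescence signal means antagonism of PGC/ERR signalling; nearly all actives have a fitted effect of over 50% in size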). In short, it runs like this: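 PGC/ERR reporter cells; 6 h pre-incubation 37 C/5% CO2; pin-tool compound in DMSO, 18 h 37 C; One-Glo added, 30 min RT; luminescence read. qHTS antagonist mode.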

Sequence of Retinoic acid receptor RXR-alpha (Homo sapiens) (P19793 whole entry, looked up): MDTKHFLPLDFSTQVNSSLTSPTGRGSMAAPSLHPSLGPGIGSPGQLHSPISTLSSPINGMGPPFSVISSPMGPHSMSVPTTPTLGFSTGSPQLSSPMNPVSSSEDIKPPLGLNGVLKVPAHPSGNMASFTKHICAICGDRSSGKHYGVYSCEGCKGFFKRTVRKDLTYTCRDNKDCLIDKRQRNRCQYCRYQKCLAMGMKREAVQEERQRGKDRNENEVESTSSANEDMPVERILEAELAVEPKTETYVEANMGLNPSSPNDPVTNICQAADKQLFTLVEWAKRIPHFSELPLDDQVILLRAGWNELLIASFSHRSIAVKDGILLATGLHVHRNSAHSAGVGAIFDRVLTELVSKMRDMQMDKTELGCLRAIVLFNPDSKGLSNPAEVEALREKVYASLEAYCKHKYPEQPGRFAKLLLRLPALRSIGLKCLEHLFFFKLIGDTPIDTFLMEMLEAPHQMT

Regarding `Cc1nnc(SCC2=C(C(=O)O)N3C(=O)[C@@H](NC(=O)Cn4cnnn4)[C@H]3SC2)s1`, the Potency result in assay [1], in [2], in assay [4] and in [5] was “inactive” each time. The outcome in assay [3], in assay [6] and in assay [7] was inactive.
In the case of `COc1ccccc1N1CCN(CCCNc2cc(=O)n(C)c(=O)n2C)CC1`, the Potency result in [1], in assay [2], in [4] and in [5] was “inactive” in each case. In addition, the compound was called inactive in [3], in assay [6], in [8], in [9], in [10] and in assay [7].
For `CC/C=C\CCOC(=O)C(C)C`, the Potency entry in assay [1], in [2], in assay [4] and in assay [5] was “inactive” each time. In assay [3], the compound was called inactive.
Regarding `CC(C)(C)C1CCCCC1=O` (configuration not stated), the Potency entry in assay [1], in assay [2], in assay [4] and in assay [5] was “inactive” in each case. Further, in [3], the outcome was inactive.
As to `C=O`, the Potency entry in assay [1], in assay [2], in [4] and in assay [5] was “inactive” in each case. In addition, the outcome in assay [3] was inactive.
Take `NC/C=C/C(=O)O`: the Potency entry in assay [1], in [2], in [4] and in [5] was “inactive” in each case. Besides, the call in assay [3], in assay [6], in [8], in assay [9], in [10] and in assay [7] was inactive.
In the case of `CN(C)Cc1ccccc1`, the Potency entry in assay [1], in [2] and in assay [5] was “inactive” in each case. Besides, in assay [3], the call was inactive.
As for `CO[Si](C)(C)OC`, the Potency entry in assay [1], in assay [2], in [4] and in assay [5] was “inactive” in each case. In addition, in [3], the compound was called inactive.
Regarding `NCCCN1CCN(CCCN)CC1`, the Potency result in assay [1], in assay [2], in [4] and in assay [5] was “inactive” in each case. The compound was called inactive in assay [3].
As for `FC(F)(F)C(Cl)(Cl)Cl`, the Potency entry in assay [1], in [2] and in assay [5] was “inactive” each time. Also, the compound was called inactive in [3].
Regarding `CCCCC(CC)COC(=O)COc1cc(Cl)c(Cl)cc1Cl` (configuration not stated), the Potency entry in assay [1], in [2] and in assay [5] was “inactive” each time. Moreover, the compound was classed as inactive in [3].
As for `O=c1[nH]c(=O)n([C@H]2C[C@H](O)[C@@H](CO)O2)cc1C(F)(F)F`, the Potency result in [1], in assay [2], in assay [4] and in assay [5] was “inactive” each time. Further, the call in assay [3] was inactive.
In the case of `CCN(O)CC`, the Potency entry in [1], in assay [2] and in assay [5] was “inactive” throughout. The compound was called inactive in [3].
For the compound `CC(C)NCC(O)COc1ccc(CCOCC2CC2)cc1` (configuration not stated), the Potency result in [1], in [2], in assay [4] and in assay [5] was “inactive” in each case. Also, the compound was called inactive in [3], in assay [6] and in [7].
As for `CCCCCOc1ccc(C2SC(=O)NC2=O)cc1OCC` (configuration not stated), the Potency in assay [1] was 5.35 µM (active); in [5], 21.1 µM (active). The Potency result in [2] and in assay [4] was “inactive” in each case. For the same compound, the outcome in [3] was inactive.
With `Cc1ccc([N+](=O)[O-])cc1Cl`, the Potency result in assay [1], in assay [2] and in [5] was “inactive” in each case. In addition, the compound was classed as inactive in assay [3].
With `CC(C)(C)c1cccc(O)c1`, the Potency entry in assay [1], in [2], in assay [4] and in assay [5] was “inactive” throughout. Moreover, in assay [3], the compound was classed as inactive.
In the case of `N#CSCC(=O)O`, the Potency entry in assay [1], in [2], in assay [4] and in [5] was “inactive” throughout. The call in assay [3] was inactive.
Regarding `CCCNC(C)(C)COC(=O)c1ccccc1`, the Potency entry in assay [1], in assay [2] and in assay [5] was “inactive” throughout. The compound was classed as inactive in [3].
Consider `O=[N+]([O-])c1nccn1CO[C@@H](CO)[C@H](O)CO`, for which the Potency result in [1], in assay [2], in [4] and in [5] was “inactive” each time. In addition, in assay [3], the compound was called inactive.
In the case of `CCCCCCn1c(=O)c2c(ncn2C)n(C)c1=O`, the Potency entry in assay [1], in assay [2] and in assay [5] was “inactive” throughout. Besides, the call in assay [3] was inactive.
For `O=C(O)[C@@H]1CSCN1`, the Potency result in assay [1], in assay [2] and in assay [5] was “inactive” each time. Also, the outcome in assay [3] was inactive.
For the compound `O=C1N(c2ccccc2)c2ccccc2C1(Cc1ccncc1)Cc1ccncc1`, the Potency result in [1], in assay [2], in assay [4] and in assay [5] was “inactive” in each case. Besides, the call in assay [3], in [6], in [8], in assay [9] and in [7] was inactive.
`CCCCNc1cc(C(=O)O)cc(S(N)(=O)=O)c1Oc1ccccc1`: the Potency entry in assay [1], in [2], in [4] and in [5] was “inactive” in each case. The compound was called inactive in [3], in assay [6] and in assay [7].
`COC(=O)/C=C(/C)N`: the Potency entry in [1], in assay [2] and in assay [5] was “inactive” each time. Besides, the result in assay [3] was inactive.
As to `CCCNC(C)C(=O)Nc1c(C)csc1C(=O)OC` (configuration not stated), the Potency entry in assay [1], in [2], in [4] and in assay [5] was “inactive” each time. Also, the outcome in assay [3] was inactive.
Consider `CC(CNC1CCCCC1)OC(=O)c1ccccc1` (configuration not stated), for which the Potency result in assay [1], in [2] and in [5] was “inactive” in each case. Also, the compound was called inactive in assay [3].
For `CC(C)CC(=O)OCc1ccccc1`, the Potency result in assay [1], in assay [2] and in assay [5] was “inactive” each time. Besides, the outcome in assay [3] was inactive.
On to `CCN(CC)CCOc1ccc(Cc2ccccc2)cc1`, for which, in [2], the Potency result is “inactive”. The result in [3] was inactive.
Take `O=C(Cl)c1cccc([N+](=O)[O-])c1`: the Potency result in assay [1], in [4] and in assay [5] was “inactive” in each case. In addition, the call in assay [3] was inactive.
Regarding `Cc1c(-c2ccccc2)oc2c(C(=O)OCCN3CCCCC3)cccc2c1=O`, in assay [2], the Potency entry was “inactive”. The result in assay [3] was inactive.
Turning to `Cc1ccc([N+](=O)[O-])c(N)c1`, the Potency entry in [2] was “inactive”. In addition, the compound was called inactive in [3].
`ClC(Cl)Cl`: the Potency result in [2] and in assay [4] was “inactive” in each case. The call in assay [3] was inactive.
`CC(C)OC(C)C`: the Potency entry in [1], in assay [4] and in assay [5] was “inactive” in each case. For the same compound, the compound was called inactive in [3].
Take `CO[C@@]1(NC(=O)CSCC#N)C(=O)N2C(C(=O)O)=C(CSc3nnnn3C)CS[C@@H]21`: the Potency result in assay [1], in [4] and in assay [5] was “inactive” in each case. The compound was classed as inactive in [3], in [6] and in assay [7].
`CC1=C2[C@H](/C=C(\C)C(=O)O)CC[C@@H](C)[C@H]2CC1`: the Potency in assay [2] is 45.3 µM (active). The compound was classed as inactive in [3]. For the same compound, the Potency entry in assay [4] is “inactive”.
On to `Nc1ccc(Oc2ccc(N)c(N)c2)cc1`, for which the Potency result in assay [2] and in assay [4] was “inactive” throughout. For the same compound, the outcome in assay [3] was inactive. For the same compound, the Potency in assay [5] was 1.72 µM (active).
For the compound `CN1CCN(c2c(F)cc3c(=O)c(C(=O)O)cn(CCF)c3c2F)CC1`, the Potency entry in [1] and in assay [5] was “inactive” throughout. Also, in assay [3], the compound was classed as inactive.
